{"source": "PubChem BioAssay AID2561", "about": "(National Center for Advancing Translational Sciences (NCATS), 2010)", "note": "Inconclusive results are not listed. Where a call stands in place of a potency, no number is given. Active and inactive are the calls of the source. The call rests on the fitted dose curve; in most records, active means well fitted inhibition curve with a large enough effect; inconclusive means small, poorly fitted or top-dose-only effect, or effect the other way; inactive means flat fitted curve, though single readings scatter. Potency means the concentration at half of the fitted maximal effect."}
{"biological_target": "Pyruvate kinase (Leishmania mexicana) (UniProt Q27686)", "sequence (Q27686 whole entry, looked up)": "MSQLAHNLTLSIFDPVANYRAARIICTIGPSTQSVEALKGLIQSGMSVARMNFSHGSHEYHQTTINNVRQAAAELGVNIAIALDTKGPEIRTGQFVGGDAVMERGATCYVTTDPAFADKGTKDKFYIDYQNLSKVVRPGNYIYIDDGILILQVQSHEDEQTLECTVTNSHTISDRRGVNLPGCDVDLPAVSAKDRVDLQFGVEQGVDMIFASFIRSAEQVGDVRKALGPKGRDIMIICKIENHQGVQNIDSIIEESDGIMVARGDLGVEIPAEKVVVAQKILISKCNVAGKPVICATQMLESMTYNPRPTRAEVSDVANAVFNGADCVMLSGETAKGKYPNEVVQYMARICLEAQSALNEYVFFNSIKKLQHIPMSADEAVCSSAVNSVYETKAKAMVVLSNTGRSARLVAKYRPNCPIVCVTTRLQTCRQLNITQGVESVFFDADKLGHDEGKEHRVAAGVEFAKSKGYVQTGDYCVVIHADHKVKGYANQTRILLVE", "assay": "Confirmation Assay for Inhibitors of Leishmania Mexicana Pyruvate Kinase (LmPK): for Probe SAR", "details": "purified LmPK, ATP generation, Kinase-Glo luminescence; series mostly up to 57.5 µM", "outline": "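Purified LmPK (0.1 nM) converted ADP (0.1 mM, ~10-fold below Km) plus PEP (0.5 mM, at Km) to ATP over 1 h at room temperature in pH 7.2 imidazole buffer. Generated ATP was read by luciferase luminescence.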"}
{"smiles": "Cc1ccc(-c2nc3ccccn3c2Nc2ccc(F)cc2)o1", "Potency": "inactive"}
{"smiles": "Cc1ccc(-c2nc3ccc(Cl)cn3c2Nc2ccccc2)o1", "Potency": "inactive"}
{"smiles": "O=C1c2ccccc2C(=O)N1c1ccc(Cl)cc1", "Potency": "inactive"}
{"smiles": "O=C1c2ccccc2C(=O)N1c1cccc2cccnc12", "Potency": "inactive"}
{"smiles": "Cc1ccc(C)c(NC2=NS(=O)(=O)c3ccccc32)c1", "Potency": "inactive"}
{"smiles": "O=C1c2ccccc2C(=O)N1c1nccs1", "Potency": "inactive"}
{"smiles": "O=C1CCc2cc(S(=O)(=O)Nc3ccc(F)cc3)ccc2N1", "Potency": "inactive"}
{"smiles": "Cc1cccc(OC2=NS(=O)(=O)c3ccccc32)c1", "Potency": "7.02 µM (active)"}
{"smiles": "COc1ccc(OC2=NS(=O)(=O)c3ccccc32)cc1", "Potency": "4.31 µM (active)"}
{"smiles": "Cc1ccc(OC2=NS(=O)(=O)c3ccccc32)cc1", "Potency": "12.5 µM (active)"}
{"smiles": "Cc1ccccc1NS(=O)(=O)c1ccc2c(c1)CCC(=O)N2", "Potency": "inactive"}
{"smiles": "COc1ccccc1NS(=O)(=O)c1ccc2c(c1)CCC(=O)N2", "Potency": "inactive"}
{"smiles": "Cc1cc2c(s1)c1cnn(Cc3ccccc3F)c(=O)c1n2C", "Potency": "inactive"}
{"smiles": "O=S1(=O)N=C(Oc2ccccc2F)c2ccccc21", "Potency": "3.26 µM (active)"}
{"smiles": "O=S1(=O)N=C(OCc2ccccc2)c2ccccc21", "Potency": "inactive"}
{"smiles": "CC(=O)Nc1ccc(OC2=NS(=O)(=O)c3ccccc32)cc1", "Potency": "4.11 µM (active)"}
{"smiles": "Cc1nc(-c2ccc(S(=O)(=O)Nc3ccc(C)c(C)c3)s2)cs1", "Potency": "inactive"}
{"smiles": "COc1cccc(Cn2ncc3c4sc(S(C)=O)cc4n(C)c3c2=O)c1", "note": "(stereo not given)", "Potency": "inactive"}
{"smiles": "O=C1CCc2cc(S(=O)(=O)Nc3cccc(C(F)(F)F)c3)ccc2N1", "Potency": "inactive"}
{"smiles": "Cc1ccc(NS(=O)(=O)c2cc3c(cc2N(C)C)NC(=O)CC3)cc1C", "Potency": "inactive"}
{"smiles": "Cc1ccc(Nc2c(-c3ccsc3)nc3cccc(C)n23)cc1", "Potency": "inactive"}
{"smiles": "Cc1ccc(NS(=O)(=O)c2ccc(-c3ccccc3)cc2)cc1C", "Potency": "inactive"}
{"smiles": "Cc1ccc(NS(=O)(=O)c2ccc3c(c2)CCC(C)(C)O3)cc1C", "Potency": "inactive"}
{"smiles": "Cc1ccc2nc(-c3ccc(C)o3)c(Nc3ccc(Cl)cc3)n2c1", "Potency": "inactive"}
{"smiles": "Cc1ccc(NS(=O)(=O)c2cc3c(cc2Cl)NC(=O)CO3)cc1C", "Potency": "inactive"}
{"smiles": "O=S1(=O)N=C(N2CCOCC2)c2ccccc21", "Potency": "inactive"}
{"smiles": "Cc1ccc(NS(=O)(=O)c2cccc(Cl)c2)cc1C", "Potency": "inactive"}
{"smiles": "Cc1ccccc1Nc1c(-c2ccc(Cl)s2)nc2ccccn12", "Potency": "inactive"}
{"smiles": "COc1cc(N2C(=O)c3ccccc3C2=O)c2ncccc2c1", "Potency": "inactive"}
{"smiles": "COc1cccc(NS(=O)(=O)c2ccc3c(c2)CCC(=O)N3)c1", "Potency": "inactive"}
